Data published in PubChem BioAssay (EPA / NIEHS).
Records with an inconclusive call do not appear. Active and inactive are the calls of the source. Rule for the calls: active = hit-call score of the fitted dose curve at least 0.9, where 1 is the maximum; inconclusive = response in the unintended direction; inactive = score below 0.9.

Assays:
[1] = target: human Neurokinin, NK2 Receptor, TACR2 (gene 6865) (UniProt P21452); test: NVS_GPCR_hNK2: NovaScreen (NVS) G Protein-Coupled Receptor Assay for human Neurokinin, NK2 Receptor (AID 2283278);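 note: actives reduce bound radioligand signal relative to DMSO baseline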
In short: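 Cell-free radioligand binding using receptor protein extracted from CHO cells; readings taken 4 hours after chemical dosing by filter-based scintillation counting. Primary screen ran single concentration (25 uM) in duplicate; actives followed up in concentration series, loss-of-signal versus DMSO baseline.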

[2] = target: human Adrenergic, Alpha 2c Receptor (Adra2C), ADRA2C (gene 152) (UniProt P18825); test: NVS_GPCR_hAdra2C: NovaScreen (NVS) G Protein-Coupled Receptor Assay for human Adrenergic, Alpha 2c Receptor (Adra2C) (AID 2283259)
In short: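 Radioligand binding on Sf9-expressed receptor membranes, 1 h after chemical dosing, filter-based scintillation read-out. Loss of binding fitted positively versus DMSO; primary duplicate screen at 25 uM, actives retested in concentration series.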

[3] = target: human Dopamine Receptor D4.4 (DRD4.4), DRD4 (gene 1815) (UniProt P21917); test: NVS_GPCR_hDRD4.4: NovaScreen (NVS) G Protein-Coupled Receptor Assay for human Dopamine Receptor D4.4 (DRD4.4) (AID 2283264)
Experimental: NVS_GPCR_hDRD4.4 is a biochemical, single-readout assay that uses extracted gene-proteins from CHO in a cell-free assay. Measurements were taken 1 hour after chemical dosing in a 96-well plate.NVS_GPCR_hDRD4.4 is one of one assay component(s) measured or calculated from the NVS_GPCR_hDRD4.4 assay. It is designed to make measurements of radioligand binding, a form of binding reporter, as detected with scintillation counting signals by Filter-based radiodetection technology.Data from the assay component NVS_GPCR_hDRD4.4 was analyzed into 1 assay endpoint. This assay endpoint, NVS_GPCR_hDRD4.4, was analyzed in the positive analysis fitting direction relative to DMSO as the negative control and baseline of activity. […] Furthermore, this assay endpoint can be referred to as a primary readout, because the performed assay has only produced 1 assay endpoint. […]
Binding assays used specific radioligands (tritiated, iodinated) with non-radioactive competitive displacement ligands in agonist or antagonist protocols (as indicated) and various reference compounds and inhibitors to titrate specific binding to receptors and transporters. Most enzyme assays (CYPs, kinases, phosphatases, proteases, HDACs) used recombinant protein and specific substrates (fluorescence mostly, some colorimetric and radioactive) and inhibitors, followed by a biochemical separation of substrate and product. […]

[4] = target: human Dopamine Receptor D2 (DRD2), DRD2 (gene 1813) (UniProt P14416); test: NVS_GPCR_hDRD2s: NovaScreen (NVS) G Protein-Coupled Receptor Assay for human Dopamine Receptor D2 (DRD2) (AID 2283266)
In short: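 Radioligand displacement used human DRD2 membranes extracted from CHO cells and was read by filter-based scintillation counting after 1.5 hours. Primary screening was in duplicate at 25 uM. Loss of signal versus DMSO was fitted, with concentration series in follow-up.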

[5] = target: human Histamine 1 Receptor (H1), HRH1 (gene 3269) (UniProt P35367); test: NVS_GPCR_hH1: NovaScreen (NVS) G Protein-Coupled Receptor Assay for human Histamine 1 Receptor (H1) (AID 2283268)
In short: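 Cell-free radioligand displacement at human H1 receptor, 1 h, filter scintillation counting; primary screen 25 uM in duplicate, hits in concentration series; loss of binding fitted vs DMSO.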

[6] = target: D(1A) dopamine receptor (Homo sapiens) (UniProt P21728); test: NVS_GPCR_hDRD1: NovaScreen (NVS) G Protein-Coupled Receptor Assay for human Dopamine Receptor D1 (DRD1) (AID 2283269)
In short: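 Cell-free competition with radioligand, filter-trapped and scintillation-counted 1 h post-dose, using HEK293-derived human D1 preparation. Duplicate single-point testing at 25 uM first, then concentration series for actives; DMSO served as baseline, loss-of-signal scored.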

[7] = target: Muscarinic acetylcholine receptor M3 (Homo sapiens) (UniProt P20309); test: NVS_GPCR_hM3: NovaScreen (NVS) G Protein-Coupled Receptor Assay for human Muscarinic, M3 Receptor (AID 2283272)
In short: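 Radioligand displacement binding on human M3 receptor in CHO-derived membranes, 1 h incubation, filter-based scintillation counting. Primary screen in duplicate at 25 uM; actives followed up in concentration series; loss of signal versus DMSO.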

[8] = target: Muscarinic acetylcholine receptor M5 (Homo sapiens) (UniProt P08912); test: NVS_GPCR_hM5: NovaScreen (NVS) G Protein-Coupled Receptor Assay for human Muscarinic, M5 Receptor (AID 2283275)
In short: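 Radioligand displacement on CHO-derived membrane preparations, 1 h, filter-based scintillation counting. Single-concentration duplicate screen at 25 uM; hits (e.g. 30% inhibition) retested in singleton concentration-response up to 50 uM. Loss of binding fitted versus DMSO.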

Sequence of human Neurokinin, NK2 Receptor, TACR2 (gene 6865) (P21452 whole entry, looked up): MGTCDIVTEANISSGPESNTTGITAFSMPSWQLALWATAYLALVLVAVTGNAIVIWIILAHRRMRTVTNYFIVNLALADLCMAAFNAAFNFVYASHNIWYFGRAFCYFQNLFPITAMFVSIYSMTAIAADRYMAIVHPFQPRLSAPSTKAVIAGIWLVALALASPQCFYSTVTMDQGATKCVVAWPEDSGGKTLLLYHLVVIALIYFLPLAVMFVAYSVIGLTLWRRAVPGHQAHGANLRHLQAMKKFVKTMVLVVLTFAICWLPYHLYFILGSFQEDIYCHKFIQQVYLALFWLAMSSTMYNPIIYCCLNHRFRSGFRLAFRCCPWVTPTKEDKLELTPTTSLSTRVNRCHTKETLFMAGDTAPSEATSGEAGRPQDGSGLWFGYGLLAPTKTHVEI
Sequence of human Histamine 1 Receptor (H1), HRH1 (gene 3269) (P35367 whole entry, looked up): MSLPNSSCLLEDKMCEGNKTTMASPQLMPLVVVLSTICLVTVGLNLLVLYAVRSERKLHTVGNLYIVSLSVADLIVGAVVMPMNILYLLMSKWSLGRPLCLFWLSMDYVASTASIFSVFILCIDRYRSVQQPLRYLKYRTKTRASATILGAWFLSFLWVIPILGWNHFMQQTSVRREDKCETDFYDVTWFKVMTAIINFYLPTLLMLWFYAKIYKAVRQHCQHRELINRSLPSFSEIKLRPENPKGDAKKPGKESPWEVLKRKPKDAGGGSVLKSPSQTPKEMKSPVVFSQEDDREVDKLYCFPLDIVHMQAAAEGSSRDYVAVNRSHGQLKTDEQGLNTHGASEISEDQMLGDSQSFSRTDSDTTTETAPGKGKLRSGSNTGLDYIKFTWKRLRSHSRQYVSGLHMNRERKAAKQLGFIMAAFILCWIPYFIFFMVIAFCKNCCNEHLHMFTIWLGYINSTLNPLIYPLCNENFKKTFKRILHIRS
Sequence of human Dopamine Receptor D2 (DRD2), DRD2 (gene 1813) (P14416 whole entry, looked up): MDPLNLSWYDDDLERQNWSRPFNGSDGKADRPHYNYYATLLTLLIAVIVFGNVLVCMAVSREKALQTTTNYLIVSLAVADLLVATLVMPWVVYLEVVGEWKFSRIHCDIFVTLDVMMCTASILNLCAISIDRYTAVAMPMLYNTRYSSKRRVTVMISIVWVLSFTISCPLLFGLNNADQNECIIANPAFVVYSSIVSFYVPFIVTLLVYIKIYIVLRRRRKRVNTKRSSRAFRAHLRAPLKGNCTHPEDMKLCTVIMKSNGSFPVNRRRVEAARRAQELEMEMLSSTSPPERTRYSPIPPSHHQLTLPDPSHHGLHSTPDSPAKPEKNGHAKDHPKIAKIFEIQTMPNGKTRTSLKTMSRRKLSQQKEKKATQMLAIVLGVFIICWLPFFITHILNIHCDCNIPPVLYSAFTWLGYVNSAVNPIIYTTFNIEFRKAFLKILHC
Sequence of D(1A) dopamine receptor (Homo sapiens) (P21728 whole entry, looked up): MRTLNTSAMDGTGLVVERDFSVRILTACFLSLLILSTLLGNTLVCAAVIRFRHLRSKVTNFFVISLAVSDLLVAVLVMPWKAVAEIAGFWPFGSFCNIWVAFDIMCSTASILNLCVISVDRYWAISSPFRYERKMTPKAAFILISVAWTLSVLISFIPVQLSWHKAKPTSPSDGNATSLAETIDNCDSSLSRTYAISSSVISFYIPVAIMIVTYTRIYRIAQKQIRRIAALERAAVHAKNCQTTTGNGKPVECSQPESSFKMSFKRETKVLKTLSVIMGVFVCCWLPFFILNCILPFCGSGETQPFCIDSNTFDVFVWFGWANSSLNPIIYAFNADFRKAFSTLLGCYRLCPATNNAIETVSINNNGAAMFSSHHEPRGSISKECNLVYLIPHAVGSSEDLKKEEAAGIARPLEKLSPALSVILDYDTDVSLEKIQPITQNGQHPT
Sequence of human Dopamine Receptor D4.4 (DRD4.4), DRD4 (gene 1815) (P21917 whole entry, looked up): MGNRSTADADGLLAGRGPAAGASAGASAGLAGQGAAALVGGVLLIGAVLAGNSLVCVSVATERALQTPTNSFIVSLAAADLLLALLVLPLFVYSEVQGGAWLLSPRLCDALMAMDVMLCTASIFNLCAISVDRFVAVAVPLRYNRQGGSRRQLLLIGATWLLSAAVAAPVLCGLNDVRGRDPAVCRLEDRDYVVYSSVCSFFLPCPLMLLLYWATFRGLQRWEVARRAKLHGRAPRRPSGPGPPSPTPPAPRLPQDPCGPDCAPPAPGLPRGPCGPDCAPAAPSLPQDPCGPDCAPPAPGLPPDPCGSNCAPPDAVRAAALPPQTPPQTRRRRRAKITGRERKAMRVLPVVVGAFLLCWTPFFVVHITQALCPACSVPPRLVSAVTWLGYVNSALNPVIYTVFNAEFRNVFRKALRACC
Sequence of Muscarinic acetylcholine receptor M3 (Homo sapiens) (P20309 whole entry, looked up): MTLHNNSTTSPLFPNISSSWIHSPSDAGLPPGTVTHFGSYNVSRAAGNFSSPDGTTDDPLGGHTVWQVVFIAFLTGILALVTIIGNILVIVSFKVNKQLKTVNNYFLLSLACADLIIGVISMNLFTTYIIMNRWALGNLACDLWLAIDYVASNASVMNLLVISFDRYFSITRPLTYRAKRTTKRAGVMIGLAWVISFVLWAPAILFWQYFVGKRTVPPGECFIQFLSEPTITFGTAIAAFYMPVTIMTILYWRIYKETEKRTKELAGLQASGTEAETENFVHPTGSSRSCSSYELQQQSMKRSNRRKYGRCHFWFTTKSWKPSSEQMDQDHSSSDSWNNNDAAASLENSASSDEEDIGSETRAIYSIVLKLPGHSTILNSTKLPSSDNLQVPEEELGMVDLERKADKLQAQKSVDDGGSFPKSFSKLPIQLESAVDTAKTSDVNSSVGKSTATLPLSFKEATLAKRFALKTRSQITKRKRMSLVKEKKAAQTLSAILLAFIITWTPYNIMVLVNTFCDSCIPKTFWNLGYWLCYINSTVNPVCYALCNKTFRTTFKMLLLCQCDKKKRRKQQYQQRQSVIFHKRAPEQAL
Sequence of Muscarinic acetylcholine receptor M5 (Homo sapiens) (P08912 whole entry, looked up): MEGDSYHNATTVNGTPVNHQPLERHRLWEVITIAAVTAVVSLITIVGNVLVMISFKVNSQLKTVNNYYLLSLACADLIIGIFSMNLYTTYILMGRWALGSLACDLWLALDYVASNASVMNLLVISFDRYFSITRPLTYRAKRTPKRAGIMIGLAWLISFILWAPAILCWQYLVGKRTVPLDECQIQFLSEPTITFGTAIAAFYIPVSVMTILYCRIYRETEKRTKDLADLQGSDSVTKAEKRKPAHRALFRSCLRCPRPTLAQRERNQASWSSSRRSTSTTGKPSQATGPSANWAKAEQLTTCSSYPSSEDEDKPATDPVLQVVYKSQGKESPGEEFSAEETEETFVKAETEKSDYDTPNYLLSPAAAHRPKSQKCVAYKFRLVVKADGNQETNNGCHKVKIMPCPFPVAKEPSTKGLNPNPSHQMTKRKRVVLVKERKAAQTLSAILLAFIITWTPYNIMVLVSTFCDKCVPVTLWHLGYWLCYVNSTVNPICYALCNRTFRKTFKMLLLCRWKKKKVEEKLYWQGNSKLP
Sequence of human Adrenergic, Alpha 2c Receptor (Adra2C), ADRA2C (gene 152) (P18825 whole entry, looked up): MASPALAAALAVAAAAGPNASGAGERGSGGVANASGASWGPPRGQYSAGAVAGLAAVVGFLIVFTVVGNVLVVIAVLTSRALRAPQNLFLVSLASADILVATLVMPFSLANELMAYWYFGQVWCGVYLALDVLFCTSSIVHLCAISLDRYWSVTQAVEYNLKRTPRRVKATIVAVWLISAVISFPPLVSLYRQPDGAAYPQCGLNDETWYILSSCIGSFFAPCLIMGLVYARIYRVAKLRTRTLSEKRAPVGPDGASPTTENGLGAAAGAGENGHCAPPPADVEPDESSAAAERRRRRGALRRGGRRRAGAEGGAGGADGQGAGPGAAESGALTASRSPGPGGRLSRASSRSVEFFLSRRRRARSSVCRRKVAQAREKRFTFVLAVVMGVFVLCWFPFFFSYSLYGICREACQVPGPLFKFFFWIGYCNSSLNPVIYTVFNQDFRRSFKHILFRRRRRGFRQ

CN(C)C(=S)S
AC50 [1]: 4 µM (active)

O=c1oc2ccccc2c(O)c1C(CC(O)c1ccc(-c2ccc(Br)cc2)cc1)c1ccccc1 (stereo not given)
AC50 [1]: 23.9 µM (active)

CCCCCCCCCCCCc1cccc(S(=O)(=O)O)c1
AC50 [2]: 6.82 µM (active)
AC50 [3]: 13.6 µM (active)
AC50 [4]: 22.5 µM (active)
AC50 [5]: 25.4 µM (active)
AC50 [6]: 7.44 µM (active)
AC50 [7]: 16.3 µM (active)
AC50 [8]: 28.4 µM (active)
outcome [1]: inactive
